This passage reports NF-kB reporter, IRF reporter and viability score results from the supplement of paper PMC10646978.

Common to all, as to conditions: modulator concentration 10 µM
Experiment [1] has as its system RAW-Dual (murine macrophage reporter line). In words: NF-kB reporter (SEAP) activity fold change vs agonist alone; higher = enhanced NF-kB activity. Put shortly: (§1)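 RAW-Dual murine macrophage reporter cells were plated at 50 000 per well in 384-well plates, pin-transferred compound to 10 μM final, and pre-incubated for 1 hour at 37 °C before a PRR agonist was added and the cells incubated overnight. NF-κB activity was read from supernatant SEAP with QUANTI-Blue at 620 nm absorbance, and IRF activity from Lucia luciferase with QUANTI-Luc by luminescence. Each signal was expressed as fold change by dividing by the mean agonist-only control on the same plate. Two replicate plates were averaged, with errors obtained by propagation.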

The test system is the same in experiment [2]. In words: IRF reporter (Lucia luciferase) activity fold change vs agonist alone; higher = enhanced IRF activity. The method in brief:
as §1

The test system is the same in experiment [3]. The experiment is described as follows: viability score (confluency relative to resting cells, overnight) (fraction); higher = more viable, active = viable (0.7 or more). Put shortly: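 RAW-Dual macrophages in 384-well plates were treated overnight with compound at 10 μM final. IncuCyte imaging recorded confluency, and IncuCyte software built two confluency masks across every imaged well. The viability score expresses confluency relative to resting cells and was judged against a cutoff, which a compound met only if both masks exceeded 70% of resting cells.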

Setting [4] is: agonist: CpG ODN 1826 0.5 ug/mL.

SMILES strings stand for the structures. ± gives the standard deviation.

For the compound `COC(=O)C1=CN(CC2CCCO2)C=C(C(=O)OC)C1c1cccc(OC)c1` (stereo unspecified), the NF-kB reporter in experiment [1] (setting [4]) amounted to 1.36 ± 0.25; in experiment [1] (agonist: LPS 0.1 ug/mL), 0.859 ± 0.065; in experiment [1] (agonist: MPLA […]) it was 1.29 ± 0.13. Moreover, the IRF reporter is 0.943 ± 0.034 in experiment [2] (agonist: 3'3'-cGAMP 10 ug/mL), 0.947 ± 0.045 in experiment [2] (agonist: LPS 0.1 ug/mL) and 0.879 ± 0.13 in experiment [2] (agonist: MPLA […]). Besides, the viability score in experiment [3] was 0.994 (active).

`CCCCCCCCc1ccc(CCC(N)(CO)CO)cc1.Cl`: the NF-kB reporter in experiment [1] (setting [4]) was determined as 0.687 ± 0.18; in experiment [1] (agonist: LPS 0.1 ug/mL) it was 0.685 ± 0.047; in experiment [1] (agonist: MPLA […]), 1.55 ± 0.2. Moreover, the IRF reporter was determined as 0.172 ± 0.019 in experiment [2] (agonist: 3'3'-cGAMP 10 ug/mL), 0.673 ± 0.072 in experiment [2] (agonist: LPS 0.1 ug/mL) and 0.615 ± 0.15 in experiment [2] (agonist: MPLA […]). In experiment [3], the viability score is 0.513 (inactive).

For the compound `O=C1NC(=O)c2c1cc1ccccc1c2-c1ccccc1`, the NF-kB reporter was 0.996 ± 0.18 in experiment [1] (setting [4]), 0.979 ± 0.077 in experiment [1] (agonist: LPS 0.1 ug/mL) and 0.952 ± 0.15 in experiment [1] (agonist: MPLA […]). The results for the IRF reporter in experiment [2] (agonist: 3'3'-cGAMP 10 ug/mL), in experiment [2] (agonist: LPS 0.1 ug/mL) and in experiment [2] (agonist: MPLA […]) were 0.887 ± 0.031, 1.2 ± 0.2 and 1.35 ± 0.3, respectively. Also, the viability score in experiment [3] is 0.998 (active).

As for `CCCc1nc2ccccc2n1C(=O)C=CC(=O)O`, the NF-kB reporter in experiment [1] (setting [4]) is 0.789 ± 0.061; in experiment [1] (agonist: LPS 0.1 ug/mL) it was 0.833 ± 0.06; in experiment [1] (agonist: MPLA […]) it was 1.13 ± 0.17. For the same compound, the IRF reporter in experiment [2] (agonist: 3'3'-cGAMP 10 ug/mL) came out at 0.981 ± 0.046; in experiment [2] (agonist: LPS 0.1 ug/mL) it was 1.46 ± 0.12; in experiment [2] (agonist: MPLA […]) it was 1.59 ± 0.16. In addition, the viability score in experiment [3] was 1 (active).

`O=C(CCn1c(=O)oc2ccccc21)Nc1ccccc1`: the NF-kB reporter in experiment [1] (setting [4]) came out at 1.03 ± 0.17; in experiment [1] (agonist: LPS 0.1 ug/mL), 1.22 ± 0.19; in experiment [1] (agonist: MPLA […]), 0.881 ± 0.08. In addition, the IRF reporter in experiment [2] (agonist: 3'3'-cGAMP 10 ug/mL) turned out to be 0.969 ± 0.032; in experiment [2] (agonist: LPS 0.1 ug/mL) it was 1.16 ± 0.19; in experiment [2] (agonist: MPLA […]), 1.06 ± 0.13. Further, the viability score in experiment [3] is 0.998 (active).

For `O=C(c1ccccc1)c1cc([N+](=O)[O-])ccc1N1CCOCC1`, the NF-kB reporter in experiment [1] (setting [4]) came out at 2.4 ± 0.19; in experiment [1] (agonist: LPS 0.1 ug/mL) it was 1.15 ± 0.069; in experiment [1] (agonist: MPLA […]) it was 1.88 ± 0.13. The IRF reporter was found to be 0.297 ± 0.03 in experiment [2] (agonist: 3'3'-cGAMP 10 ug/mL), 1.65 ± 0.12 in experiment [2] (agonist: LPS 0.1 ug/mL) and 1.48 ± 0.32 in experiment [2] (agonist: MPLA […]). For the same compound, in experiment [3], the viability score was 0.739 (active).

Regarding `O=C(NCCN1CCN(c2ccc(Cl)cc2)CC1)c1ccno1`, the NF-kB reporter stood at 0.933 ± 0.071 in experiment [1] (setting [4]), 0.992 ± 0.082 in experiment [1] (agonist: LPS 0.1 ug/mL) and 2 ± 0.72 in experiment [1] (agonist: MPLA […]). Moreover, the IRF reporter was determined as 1.01 ± 0.05 in experiment [2] (agonist: 3'3'-cGAMP 10 ug/mL), 1.24 ± 0.26 in experiment [2] (agonist: LPS 0.1 ug/mL) and 1.36 ± 0.49 in experiment [2] (agonist: MPLA […]). Moreover, the viability score in experiment [3] is 0.96 (active).

`COc1ccc(C(=O)Nc2ccc(Br)c(C)c2)cc1`: the NF-kB reporter came to 1.03 ± 0.089 in experiment [1] (setting [4]), 1.1 ± 0.088 in experiment [1] (agonist: LPS 0.1 ug/mL) and 1.1 ± 0.038 in experiment [1] (agonist: MPLA […]). Also, the IRF reporter in experiment [2] (agonist: 3'3'-cGAMP 10 ug/mL) amounted to 0.767 ± 0.029; in experiment [2] (agonist: LPS 0.1 ug/mL), 1.01 ± 0.098; in experiment [2] (agonist: MPLA […]), 1.2 ± 0.14. In addition, in experiment [3], the viability score was 1 (active).

With `CCc1cc(=O)oc2c(C)c(OCC(=O)c3ccc(OC)cc3)ccc12`, the NF-kB reporter amounted to 0.804 ± 0.066 in experiment [1] (setting [4]), 0.837 ± 0.039 in experiment [1] (agonist: LPS 0.1 ug/mL) and 1.06 ± 0.11 in experiment [1] (agonist: MPLA […]). The IRF reporter in experiment [2] (agonist: 3'3'-cGAMP 10 ug/mL) worked out at 0.925 ± 0.062; in experiment [2] (agonist: LPS 0.1 ug/mL), 1.45 ± 0.084; in experiment [2] (agonist: MPLA […]) it was 1.62 ± 0.14. Also, the viability score in experiment [3] is 1.01 (active).

`CO[C@@]1(NC(=O)CSCC#N)C(=O)N2C(C(=O)[O-])=C(CSc3nnnn3C)CS[C@@H]21` [Prestw-700]: the values for the NF-kB reporter in experiment [1] (setting [4]), in experiment [1] (agonist: LPS 0.1 ug/mL) and in experiment [1] (agonist: MPLA […]) were 0.993 ± 0.095, 1.02 ± 0.088 and 0.927 ± 0.063, respectively. For the same compound, the results for the IRF reporter in experiment [2] (agonist: 3'3'-cGAMP 10 ug/mL), in experiment [2] (agonist: LPS 0.1 ug/mL) and in experiment [2] (agonist: MPLA […]) were 1 ± 0.033, 1.47 ± 0.13 and 1.24 ± 0.12, respectively. For the same compound, in experiment [3], the viability score is 0.997 (active).

For the compound `N#Cc1nc(-c2ccc(COc3ccccc3)o2)oc1N1CCCCC1`, the values for the NF-kB reporter in experiment [1] (setting [4]), in experiment [1] (agonist: LPS 0.1 ug/mL) and in experiment [1] (agonist: MPLA […]) were 1.07 ± 0.06, 1.24 ± 0.077 and 1.12 ± 0.069, respectively. Further, the IRF reporter in experiment [2] (agonist: 3'3'-cGAMP 10 ug/mL) was determined as 1.27 ± 0.071; in experiment [2] (agonist: LPS 0.1 ug/mL) it was 1.53 ± 0.1; in experiment [2] (agonist: MPLA […]) it was 1.3 ± 0.14. The viability score in experiment [3] is 0.981 (active).

With `COCCN(CCOC)C(=O)Cc1csc2nc(-c3ccc(F)cc3)cn12`, the NF-kB reporter in experiment [1] (setting [4]) is 1.1 ± 0.27; in experiment [1] (agonist: LPS 0.1 ug/mL) it was 0.966 ± 0.084; in experiment [1] (agonist: MPLA […]), 0.949 ± 0.067. For the same compound, the IRF reporter in experiment [2] (agonist: 3'3'-cGAMP 10 ug/mL) was 0.947 ± 0.064; in experiment [2] (agonist: LPS 0.1 ug/mL), 1.09 ± 0.15; in experiment [2] (agonist: MPLA […]), 1.31 ± 0.24. In addition, in experiment [3], the viability score was 0.653 (inactive).

Take `Cc1occc1C(=O)NN=Cc1cc([N+](=O)[O-])ccc1O`: the NF-kB reporter in experiment [1] (setting [4]) came to 1.12 ± 0.11; in experiment [1] (agonist: LPS 0.1 ug/mL) it was 0.959 ± 0.12; in experiment [1] (agonist: MPLA […]), 1.16 ± 0.079. Besides, the IRF reporter stood at 0.681 ± 0.096 in experiment [2] (agonist: 3'3'-cGAMP 10 ug/mL), 1.23 ± 0.095 in experiment [2] (agonist: LPS 0.1 ug/mL) and 1.27 ± 0.28 in experiment [2] (agonist: MPLA […]). The viability score in experiment [3] is 0.997 (active).

As for `COc1ccc(C2=CC(=Cc3cccc(OC)c3OC)C(=O)O2)c(OC)c1`, the NF-kB reporter in experiment [1] (setting [4]) is 1.21 ± 0.3; in experiment [1] (agonist: LPS 0.1 ug/mL), 1.06 ± 0.1; in experiment [1] (agonist: MPLA […]) it was 1.07 ± 0.086. Further, the IRF reporter in experiment [2] (agonist: 3'3'-cGAMP 10 ug/mL) is 1.04 ± 0.028; in experiment [2] (agonist: LPS 0.1 ug/mL), 1.27 ± 0.18; in experiment [2] (agonist: MPLA […]), 1.16 ± 0.14. In experiment [3], the viability score was 1 (active).

With `CNCC[C@@H](Oc1ccccc1C)c1ccccc1.Cl`, the NF-kB reporter in experiment [1] (setting [4]) turned out to be 0.744 ± 0.079; in experiment [1] (agonist: LPS 0.1 ug/mL), 0.996 ± 0.05; in experiment [1] (agonist: MPLA […]), 1.26 ± 0.085. Besides, the figures for the IRF reporter in experiment [2] (agonist: 3'3'-cGAMP 10 ug/mL), in experiment [2] (agonist: LPS 0.1 ug/mL) and in experiment [2] (agonist: MPLA […]) were 1.02 ± 0.11, 0.95 ± 0.041 and 0.792 ± 0.16, respectively. The viability score in experiment [3] is 0.958 (active).

On to `Nc1ncn(C2O[C@H](CO)[C@@H](O)[C@H]2O)c(=O)n1` (stereo partly specified) [Prestw-866], for which the NF-kB reporter in experiment [1] (setting [4]) worked out at 2.01 ± 0.35; in experiment [1] (agonist: LPS 0.1 ug/mL) it was 1.24 ± 0.18; in experiment [1] (agonist: MPLA […]), 4.32 ± 0.33. Also, the IRF reporter turned out to be 0.508 ± 0.033 in experiment [2] (agonist: 3'3'-cGAMP 10 ug/mL), 0.622 ± 0.14 in experiment [2] (agonist: LPS 0.1 ug/mL) and 0.747 ± 0.1 in experiment [2] (agonist: MPLA […]). The viability score in experiment [3] was 0.806 (active).

With `CC(=O)Nc1nnc(S(N)(=O)=O)s1`, the NF-kB reporter came to 1.57 ± 0.56 in experiment [1] (setting [4]), 1.08 ± 0.18 in experiment [1] (agonist: LPS 0.1 ug/mL) and 1.07 ± 0.11 in experiment [1] (agonist: MPLA […]). In addition, the IRF reporter is 0.941 ± 0.029 in experiment [2] (agonist: 3'3'-cGAMP 10 ug/mL), 1.28 ± 0.32 in experiment [2] (agonist: LPS 0.1 ug/mL) and 0.921 ± 0.095 in experiment [2] (agonist: MPLA […]). The viability score in experiment [3] was 0.998 (active).

Regarding `COc1cccc(C2Nc3ccccc3-c3nnc(SC)nc3O2)c1OCC(=O)O` (stereo unspecified), the values for the NF-kB reporter in experiment [1] (setting [4]), in experiment [1] (agonist: LPS 0.1 ug/mL) and in experiment [1] (agonist: MPLA […]) were 0.989 ± 0.099, 0.988 ± 0.054 and 0.864 ± 0.082, respectively. Besides, the IRF reporter was 1.03 ± 0.068 in experiment [2] (agonist: 3'3'-cGAMP 10 ug/mL), 1.65 ± 0.11 in experiment [2] (agonist: LPS 0.1 ug/mL) and 1.24 ± 0.076 in experiment [2] (agonist: MPLA […]). Further, in experiment [3], the viability score is 1 (active).
